Experimental data reported in PubChem BioAssay (NCATS).
Where “and” joins values, the source holds several entries; their conditions need not be identical. Equal entries are not always repeated. Records with an inconclusive call do not appear. Calls of active or inactive are those of the source. Calls come from the whole dose curve; as a rule, active = well fitted inhibition curve with a large enough effect; inconclusive = small, poorly fitted or top-dose-only effect; inactive = flat fitted curve, though single readings scatter.

tested on: KB-3-1; assay: Cytotoxic Profiling of Annotated Libraries Using Quantitative High-Throughput Screening (AID 1296008); conditions: Five cell lines viability, CellTiter-Glo ATP luminescence, 48-72 h; max response: hits give low values; note: nearly all actives have a fitted effect of over 60% in size
From the text: Cell-based phenotypic screening is a commonly used approach to discover biological pathways, novel drug targets, chemical probes and high-quality hit-to-lead molecules. Many hits identified from high-throughput screening campaign are ruled out through a series of follow-up potency, selectivity/specificity, and cytotoxicity assays. Prioritization of molecules with little or no cytotoxicity for a more in-depth downstream evaluation influence the future direction of projects, so cytotoxicity profiling of the screening libraries at early stage is essential for increasing the likelihood of candidate success. […] For the annotated library, we also examined the primary targets and mechanistic pathways regularly associated with cell death. To our knowledge, this is the first study to use high-throughput screening to profile large libraries for cytotoxicity assessment in both normal and cancer cell lines. In summary, the results generated here constitutes a valuable resource for the scientific community and provides insight on identifying cytotoxic compounds with particular mechanisms of action, and prioritizing compounds with suitable cytotoxicity profile for further evaluation.
A pintool (Kalypsys) was used to transfer 23 nL of compound solution to the 1536-well assay plates. After 48 or 72 hr incubation at 37 degree Celsius, 5% CO2 and 95% humidity, 2.5 uL of CellTiter-Glo (Promega) was dispensed into each well using a dispenser (Aspect Automation, St. Paul, MN) with solenoid valves (Lee Valves, Westbrook CT). Plates were left at room temperature for 10 min before imaging the ATP-coupled luminescence using a ViewLux microplate imager (PerkinElmer, Waltham, MA).
% is set by controls: 0 for no effect and ±100 for the full control effect; potency is the fitted concentration of half-maximal effect.

| Structure (SMILES) | max response | Potency |
| --- | --- | --- |
| NC(=O)C1(N2CCCCC2)CCN(CCCC(=O)c2ccc(F)cc2)CC1 | 5.68% (inactive) | – |
| CCOc1cc(OCC)c(C(=O)CCC(=O)O)cc1OCC | -0.0013% (inactive) | – |
| CCN1/C(=C/C=C/c2sc3ccccc3[n+]2CC)Sc2ccccc21 | – | 7.31 µM (active) |
| CCCCCCCCCCC[C@@H](C[C@@H]1OC(=O)[C@H]1CCCCCC)OC(=O)[C@H](CC(C)C)NC=O | -9.82% (inactive) | – |
| CC(=O)NCCCCCC(=O)O | 0.772% (inactive) | – |
| CCCCNc1ccc(C(=O)OCCOCCOCCOCCOCCOCCOCCOCCOCCOC)cc1 | -13.9% (inactive) | – |
| CCC1NC(=O)c2cc(S(N)(=O)=O)c(Cl)cc2N1 (stereo not given) | -10.4% (inactive) | – |
| C[N+]1(CC2COC(c3ccccc3)(C3CCCCC3)O2)CCCCC1 (stereo not given) | -6.02% (inactive) | – |
| O=C(Nc1cccc(C2=NCCN2)c1)Nc1cccc(C2=NCCN2)c1 | -7.99% (inactive) | – |
| O=C(O)C(Cc1cc(I)c(O)c(I)c1)c1ccccc1 (stereo not given) | -19.5% (inactive) | – |
| CCN[C@@H]1C[C@H](N)[C@@H](OC2OC(CN)=CCC2N)[C@H](O)[C@H]1O[C@H]1OC[C@](C)(O)[C@H](NC)[C@H]1O (stereo not given in full) | 17.1% (inactive) | – |
| CC(C)(C)CC(C)(C)c1ccc(O)c(-n2nc3ccccc3n2)c1 | 2.75% (inactive) | – |
| O=C(Oc1cccc2cccnc12)c1ccccc1 | 6.72% (inactive) | – |
| CC(=O)Nc1ncc([N+](=O)[O-])s1 | 1.85% (inactive) | – |
| CCCCN1C[C@H](O)[C@@H](O)[C@H](O)[C@H]1CO | 15.3% (inactive) | – |
| CN(Cc1ccc(C(C)(C)C)cc1)Cc1cccc2ccccc12 | -4.26% (inactive) and -7.03% (inactive) | – |
| CO[C@]12C[C@@H](COC(=O)c3cncc(Br)c3)CN(C)[C@@H]1Cc1cn(C)c3cccc2c13 | 9.31% (inactive) | – |
| CCCCCN=C(N)N/N=C/c1c[nH]c2ccc(OC)cc12 | 1.55% (inactive) | – |
| CCCCCCCCCCCCSCCOCCO | 1.68% (inactive) | – |
| O=C(O)C1(C(=O)O)CCC1.[NH2-].[NH2-].[Pt+2] | 13% (inactive) | – |

| Structure (SMILES) | max response | Potency |
| --- | --- | --- |
| CCNC(=O)/C=C/c1cccc(Br)c1 | -0.104% (inactive) | – |
| CCN(CC)CCOc1ccc2c(c1)C(=O)c1cc(OCCN(CC)CC)ccc1-2 | 41.3% (inactive) | – |
| CCN(CC)CCNC(=O)COc1ccc(OC)cc1 | 7.84% (inactive) | – |
| NS(=O)(=O)Cc1noc2ccccc12 | 2.97% (inactive) | – |
| COc1ccc(-c2cc(C(F)F)nn2-c2ccc(S(N)(=O)=O)cc2)cc1F | 15.2% (inactive) | – |
| CC(=O)Nc1ccc(OCC(O)CNC(C)C)cc1 (stereo not given) | -4.81% (inactive) | – |
| CCC(CC)(CC(=O)Nc1cccc(/C=C/c2nc(C3CCC3)cs2)c1)C(=O)O | -22.9% (inactive) | – |
| CCCCc1cc2ccccc2c(OCCN(C)C)n1 | -3.23% (inactive) | – |
| CC(=O)OCC(=O)[C@H]1CC[C@H]2[C@@H]3CCC4=CC(=O)CC[C@]4(C)[C@H]3CC[C@]12C | -19.8% (inactive) | – |
| COc1ccc(S(=O)(=O)N2c3ccc(Cl)cc3[C@@](O)(c3ccccc3Cl)[C@H]2C(=O)N2CCC[C@@H]2C(N)=O)cc1OC | -5.62% (inactive) | – |
| NC1CCN(c2nc3c(cc2F)c(=O)c(C(=O)O)cn3-c2ccc(F)cc2F)C1 (stereo not given) | 1.57% (inactive) | – |
| CC(C)Cc1ccc(CC(=O)O)cc1 | -9.62% (inactive) | – |
| c1ccc(CC2=NCCN2)cc1 | -6.13% (inactive) | – |
| COc1ccc(C(=O)c2ccccc2)c(O)c1 | -18.9% (inactive) | – |
| COc1ccc(CCN(C)CCCN2CCc3cc(OC)c(OC)cc3CC2=O)cc1OC | -10.8% (inactive) | – |
| CN1CCC(OC(c2ccccc2)c2ccccc2)CC1 | -12.2% (inactive) | – |
| COc1cc(C)nc(-n2nc(C)cc2OC)n1 | 4.41% (inactive) | – |
| CN(C)CCC[C@@]1(c2ccc(F)cc2)OCc2cc(C#N)ccc21 | -13.4% (inactive) | – |
| CN1CCN(c2c(F)cc3c(=O)c(C(=O)O)cn4c3c2SCC4)CC1 | -15.8% (inactive) | – |
| CC(=O)O[C@]1(C(C)=O)CC[C@H]2[C@@H]3C=C(Cl)C4=CC(=O)CC[C@]4(C)[C@H]3CC[C@@]21C | 2.1% (inactive) | – |
